# Assay results from ChEMBL document CHEMBL4513216, “Probing the Open Global Health Chemical Diversity Library for Multistage-Active Starting Points for Next-Generation Antimalarials” (ACS Infect Dis, 2020).
# Hit rate of the full screen: of about 69,000 compounds, about 8,600 (12%) showed an effect of 50% or more. This excerpt belongs to a sample that is enriched for strong results.
# Test system: Plasmodium berghei
# Assay: Screen against P. berghei liver stage (PbLuc), transformed with Luciferase, at 10uM
# Format: functional, HepG2
# Details: tested at 10 uM
row,SMILES,INHIBITION
1,O=C1CC(N(C(=O)COc2ccc(F)cc2F)C2CC2)C(=O)N1 (stereo not given),0.472%
2,CC1Oc2ccc(S(=O)(=O)NCCCn3ccnc3)cc2NC1=O (stereo not given),56.5%
3,CC(NC(=O)NCCn1ccnc1)c1nncn1C (stereo not given),39.3%
4,OCCN1CCN(Cc2cc(Cl)cc3cccnc23)CC1,42.7%
5,CC(=O)Nc1cccc2c1ccn2CC(=O)Nc1nc[nH]n1,21.5%
6,CCc1nnc(C2Cc3ccccc3CN2Cc2cc(C)on2)o1 (stereo not given),68.1%
7,CCCS(=O)(=O)N1CCC2(CC1)CC(=O)N(Cc1cc(F)cc(F)c1)C2,17.1%
8,Cc1ccnn1CCC(=O)N1CCCC1c1cc2cccnc2[nH]1 (stereo not given),6.26%
9,CC(=O)N1Cc2ccccc2OC2(CCN(C(=O)C3CC3)CC2)C1,37.8%
10,CCOC(=O)CNC(=O)c1cc2n(n1)CCCO2,-0.996%
11,CC(=O)N1CCO[C@@H]2CN(S(=O)(=O)C3CC3)C[C@@H]2C1,50.3%
12,COCc1cc(N2CCc3onc(-c4cccc(OC)c4)c3C2)ncn1,82.2%
13,CCc1cc(NCCNC(C)=O)nc(N2CCCC2)n1,48.2%
14,CC(CO)(CO)NC(=O)C1CCC(=O)N(Cc2ccc(Cl)cc2)C1 (stereo not given),35.7%
15,Cc1nnc(SCc2cccc(F)c2)n1CC(N)=O,20.9%
16,O=C(CCN1CCCC1c1cccc(F)c1)N1CCc2sccc2C1 (stereo not given),9.54%
17,COCc1ncc(CN(CCN(C)C)Cc2ccc(C)s2)cn1,38.7%
18,O=C1CC2(CCCCN2C(=O)c2ccncc2)CN1CC1CC1 (stereo not given),23.5%
19,FC(F)(F)c1cc(-c2cccs2)nc(N2CCN3CCCC3C2)n1 (stereo not given),25.3%
20,Cc1cccc(-c2nnn3c2COC(CNC(=O)N2CCCC2)C3)c1 (stereo not given),62.9%
21,CN1CCN(c2cc(NC(=O)Cn3ccc4ccccc43)ncn2)CC1,60.1%
22,CC(=O)N1CCC2(CCN(C(=O)c3ccc(F)c(C(F)(F)F)c3)CC2)C1,6.6%
23,CCN(C)C(=O)c1ccc(N2CCC(Oc3cccc(F)c3)CC2)nc1,61%
24,COCCCNC(=O)Nc1ccc(-n2cncn2)c(C(F)(F)F)c1,-37.55%
25,Cc1ccccc1CSc1nc(N)cc(N2CCCC(O)C2)n1 (stereo not given),15.2%
26,N#CCCCS(=O)(=O)NC1(c2ccc(F)cc2)CC1,26.4%
27,COc1ccc(C(=O)COc2coc(CN3CCCCC3)cc2=O)cc1,44.9%

row,SMILES,INHIBITION
1,CCOc1ncccc1NC(=O)N1CCOCC1C (stereo not given),52.2%
2,CN(C)CCO[C@@H]1CC[C@H]2[C@H]1OCCN2C(=O)c1ccccc1F,35.2%
3,Cc1ccc(C(=O)N2CC[C@@H](N(C)C)[C@@H]2Cc2cnn(C)c2)cn1,15.9%
4,COc1ccccc1CNc1ccc2nncn2n1,-33.8%
5,CC1CCCCN1C(=O)CN1CCN(c2ccc3nncn3n2)CC1 (stereo not given),24%
6,Cn1cc(C2CCCN2C(=O)c2cnc(-c3cccs3)s2)cn1 (stereo not given),37.7%
7,CCn1cc(-c2nn3c(C(F)(F)F)nnc3s2)c(C)n1,4.12%
8,CN(C)C(=O)C1CN(Cc2ccccc2)CCN(S(C)(=O)=O)C1 (stereo not given),32.4%
9,CC1=CCN(C(=O)Nc2ccccc2N2CCOC2=O)CC1,32.5%
10,CC(=O)N(Cc1noc(C2CC2)n1)C1CCN(CC(=O)NC2CC2)C1 (stereo not given),-11.9%
11,CN(Cc1n[nH]c2c1CCCCC2)C(=O)c1cc(-c2cccn2C)n[nH]1,-89.3%
12,Cn1cc(CN2C[C@@H](N3CCCC3=O)[C@H]3OCCC[C@H]32)cn1,29%
13,O=C([C@H]1CCS(=O)(=O)[C@@H]2CN(CCc3ccccc3)C[C@H]12)N1CCCC1,39.3%
14,Cc1cccc(C)c1OCCCN1CCN(CC2CCCO2)CC1 (stereo not given),67.1%
15,CC(C)n1[nH]c(=O)c2c1NC(=O)CC2C1CCCCC1 (stereo not given),-25.6%
16,Cc1cc(CN2CC[C@H]3OCC[C@@]3(C(=O)N3CCOCC3)C2)no1,14.6%
17,CN(C)CCn1c([C@@H]2CCCO2)cc2cccnc21,26.8%
18,Cc1ccc(N2CCC3(CCN(C(=O)c4ccccn4)CC3)CC2)nn1,0.72%
19,Cc1nc2cc(O)nn2c(C)c1CCC(=O)NCCc1ccccc1,22.3%
20,CN(C)C(=O)c1cccnc1N1CCOC(c2ccc(Cl)cc2)C1 (stereo not given),55%
21,O=S(=O)(CCN1CCN(c2ccccc2O)CC1)c1ccc(Br)cc1,18.9%
22,Cc1noc(C)c1CN1CCCC2(C1)CN(Cc1nccn1C)CCO2 (stereo not given),10%
23,CC(=O)Nc1ccc(CNC(=O)CNCc2snnc2C)cc1,52.2%
24,Fc1cccc(-n2ccc(CN3CCCC3Cn3cncn3)n2)c1 (stereo not given),-19.4%
25,Cc1c(C(C)NC(=O)N2CCN(C3CCCC3)CC2)cnn1C (stereo not given),70.9%
26,CC(C)Cc1cc(C(=O)NCC(O)CN2CCCCCC2)on1 (stereo not given),-8.47%
27,Cc1c(CN2CCc3[nH]cnc3C2C(=O)O)[nH]c2ccc(F)cc12 (stereo not given),1.56%

row,SMILES,INHIBITION
1,CCS(=O)(=O)CC(C)N(C)C(=O)COc1ccccc1C#N (stereo not given),-29.7%
2,Cc1ccccc1C(=O)NC[C@@H]1CCN(C(=O)C2(O)CCCC2)C[C@H]1O,69.3%
3,O=C(COCC(F)(F)C(F)F)N1CCC(c2ncc[nH]2)CC1,40.6%
4,O=C([C@H]1COC[C@H]2CN(C3CCOCC3)C[C@H]21)N1CCC(F)CC1,-20.4%
5,Cc1cc(C)c(CNC(=O)NCC2Cc3ccccc3O2)c(=O)[nH]1 (stereo not given),73.1%
6,Cc1ccccc1Cn1nnc2cc3c(cc2c1=O)OCCO3,37.5%
7,COCC(=O)N1C[C@@H](c2cc(O)nc(C)n2)[C@H](c2ccccc2F)C1,24.49%
8,CCc1cc(N[C@@H]2CC[C@@H](N)C2)n2nc(C)c(C)c2n1,-42.8%
9,CC(C)n1ccc(-c2cc(C(=O)N3CCN(C)CC3)c3ccccn23)n1,16.9%
10,OC1CCN(c2cnnc3ccccc23)CC1,40.2%
11,N#Cc1cccc(CN2CC[C@@H]3CO[C@@H](CN4CCCC4)[C@@H]3C2)c1,23.3%
12,CC(C)c1cc(CN(C)C(=O)CN2CCCCC2=O)no1,15.4%
13,Cc1ccc(CC2COCCN(S(=O)(=O)c3ccccc3)C2)nc1 (stereo not given),1.62%
14,COc1ccc(CNC(C)c2cn[nH]c2C)cc1 (stereo not given),11.8%
15,CN(C)[C@@H]1CCN(c2ncc(F)cn2)[C@H]1Cc1ccncc1,-42.9%
16,CN(Cc1cc(C2CC2)on1)C(=O)C(c1cccnc1)N1CCCC1 (stereo not given),48.9%
17,C1CCN(CCOC2CCNCC2)CC1,3.63%
18,Cn1cc(N2CC3(COCCN(Cc4ccsc4)C3)OCC2=O)cn1 (stereo not given),18.2%
19,CN1CCN(CCC(F)(F)C(F)F)CC12CCNC(=O)CC2 (stereo not given),49.9%
20,COCC1CCN(C(C(=O)O)c2c(F)cccc2OC(C)C)CC1 (stereo not given),35.1%
21,CCN(Cc1ccccc1)C(=O)CN1CCCCC1Cn1cncn1 (stereo not given),38.5%
22,FC(F)(F)c1ccnc(N2C[C@H]3CCN(c4cccnc4)C[C@H]3C2)n1,5.96%
23,O=C(NC1CC(=O)N(C2CC2)C1)c1ccc(Cl)s1 (stereo not given),33.1%
24,Cn1c(SCC(N)=O)nnc1-c1csc2c1CCCC2,-21.8%
25,c1cncc(-c2nccc(CN3CCCC3)n2)c1,51.2%
26,CC(C(=O)NCc1ccnc(N2CCCC2)c1)n1cccn1 (stereo not given),13.275%
27,CC(C)(N)C(=O)N1CCCC(c2cncc(Oc3cccnc3)n2)C1 (stereo not given),41.2%

row,SMILES,INHIBITION
1,O=C(NCc1cccc(F)c1)NCC(O)c1cccc(F)c1 (stereo not given),-21.5%
2,O=S(=O)(c1cncc(F)c1)N1CCSC2(CCCCC2)C1,28.5%
3,Fc1ccc(-c2cnc(CN3CCn4c(nnc4C4CC4)C3)o2)cc1,21.8%
4,Cc1cccnc1NCCNC(=O)c1cnc(-c2ccccn2)nc1O,92.1%
5,CC(C)c1cc(C(=O)N2CCc3ccccc3C2C(=O)O)nn1C (stereo not given),-28%
6,CNC(=O)[C@H]1C[C@@H]2CN(S(=O)(=O)c3ccccc3)C[C@@H]2N1C,30.1%
7,O=C(NCc1cccnc1)[C@@H]1C[C@H]2[C@H](CCN2c2ncc(F)cn2)O1,21.8%
8,c1ccc2c(c1)CCN2c1nc(N2CCOCC2)c2nn[nH]c2n1,39.9%
9,CN1CCC(c2n[nH]cc2-c2ccnc(N)c2)C1 (stereo not given),16.05%
10,CC(=O)Nc1nc(C2CCN(C(=O)c3cncs3)CC2)cs1,48.6%
11,N[C@H]1CN(C(=O)c2ccccc2Oc2ccccc2)C[C@@H]1C1CC1,31.2%
12,CC(C)CNC(=O)C1(Cc2ccccc2-c2ccccc2)CCNC1 (stereo not given),47.2%
13,CC(c1cccnc1)N(C)Cc1ccccn1 (stereo not given),70.4%
14,CN1CCCC[C@@H]2[C@H]1[C@@H](c1ccccc1)CCN2C(=O)c1ccccc1,59.7%
15,O=C(NCc1nncn1C1CCCCC1)C1COc2ccccc2C1 (stereo not given),32.4%
16,Cc1cc(C)cc(OCC(O)CN2CCN(c3nccs3)CC2)c1 (stereo not given),53.4%
17,CC(C)c1cc(C(=O)N2CCc3nc(C4CCCN4)ncc3C2)cs1 (stereo not given),28%
18,CN1C(=O)CC(c2ccccc2)C12CCN(CC1CCOCC1)CC2 (stereo not given),-7.28%
19,CC(=O)Nn1c(C)cc(CN2CCC(C(=O)N3CCCC3)CC2)c1C,52.8%
20,CCCNC(=O)Nc1cc2c(cc1SC)OCCO2,8.47%
21,CC(C)c1nn(C)c(N(C)C)c1CNC1CCc2cc(F)ccc21 (stereo not given),-25.3%
22,CCn1nc(C)c(CNC(=O)C2COc3ccccc3C2)c1C (stereo not given),15.9%
23,O=C(COCC(F)(F)C(F)F)N1CCC2(CCCN(CCO)C2=O)C1 (stereo not given),-8.97%
24,COc1ccccc1CN(Cc1cccnc1)Cc1c[nH]c(C)n1,12%
